This is an account of results in PubChem BioAssay (NCATS).

Records with an inconclusive call do not appear. The source made the active and inactive calls. Unless noted, calls follow the shape of the dose curve; as a rule, active = well fitted curve in the direction sought with a large enough effect; inconclusive = small, poorly fitted or top-dose-only effect, or another doubt; inactive = no such curve, though single readings can be large; an effect the other way counts as inactive or inconclusive.

Test [1] deals with Zika virus NS2B-NS3 protease (linked construct). The experiment in a line: Primary screen NINDS Rhodamine qHTS for Zika virus inhibitors (AID 1347160). Also: % is scaled to controls: 0 for no effect and ±100 for the full control effect; nearly all actives have a fitted effect of over 55% in size. The method, boiled down:
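Purified linked NS2B-NS3 protease (NS2B hydrophilic domain joined to NS3 protease by flexible linker), 25 nM in 10 mM Tris-HCl pH 8.0, 0.01% Tween 20. Compounds titrated, 15 min preincubation at room temperature; 1.5 microM Rhodamine110 substrate, FITC fluorescence change over 15 min.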
Background: Quantitative high-throughput screening tests each substance at several concentrations.

Test [2] deals with Calcium and integrin-binding protein 1 (Homo sapiens) (UniProt Q99828). The experiment in a line: Primary qHTS for Identification of Calcium Integrin Binding Protein 1 (CIB1) Competitor (AID 1508620). Also: top concentration of the series differs between compounds; % is scaled to controls: 0 for no effect and ±100 for the full control effect. The method, boiled down: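 Fluorescence polarization competition: GST-tagged CIB1 (1 uM final) preincubated with compound 15 min at room temperature, then FITC-labelled alphaIIb peptide (100 nM final) added. After 15 min at room temperature, polarization read at Ex 480/Em 540.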
Chain of Calcium and integrin-binding protein 1 (Homo sapiens) (Q99828 whole entry, looked up): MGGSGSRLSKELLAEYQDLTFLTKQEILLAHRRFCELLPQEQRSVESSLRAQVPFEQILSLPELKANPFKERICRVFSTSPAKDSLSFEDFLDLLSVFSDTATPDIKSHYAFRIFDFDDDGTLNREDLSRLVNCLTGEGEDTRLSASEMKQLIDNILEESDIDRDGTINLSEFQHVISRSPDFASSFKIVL

Test [3] addresses Glutathione peroxidase 1 (Homo sapiens) (UniProt P07203). Put plainly: Primary qHTS Assay for Inhibitors of Recombinant Selenoprotein Glutathione Peroxidase 1 (GPX1) (AID 1845191). Also: nearly all actives have a fitted effect of over 65% in size. The method, boiled down: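 GR-coupled assay: compounds preincubated 30 min at room temperature with GPX1, then reaction started with CHP; final 10 nM GPX1, 1 mM GSH, 0.5 mM CHP, 0.5 mM NADPH, 100 nM GR, 0.01% BSA, pH 7.5 Tris buffer. NADPH fluorescence (340/450 nm) read at 0 and 15 min.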

The target of test [4] is Phospholipid hydroperoxide glutathione peroxidase GPX4 (Homo sapiens) (UniProt P36969). Put plainly: Primary qHTS Assay for Inhibitors of Recombinant Selenoprotein Glutathione Peroxidase 4 (GPX4) (AID 1845192). Also: nearly all actives have a fitted effect of over 65% in size. As to conditions: outcome: dose series up to 50 µM unless noted. The method in brief:
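GR-coupled assay: recombinant GPX4 preincubated 30 min with compound at room temperature; final 200 nM GPX4, 1 mM GSH, 0.5 mM cumene hydroperoxide, 0.5 mM NADPH, 100 nM GR, 0.01% BSA, pH 7.5 Tris. NADPH fluorescence (340/450 nm) read at 0 and 15 min.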

The target in test [5] is Luciferin 4-monooxygenase (Photinus pyralis) (UniProt P08659). Put plainly: Primary firefly luciferase (FLuc) qHTS assay for identification of artifact compounds. (AID 1845220). Also: nearly all actives have a fitted effect of over 60% in size. Also: potency is read from the fitted curve at half-maximal effect. The method in brief: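 Titrated compounds were incubated 15 min at RT, protected from light, with luciferin and ATP at 10 uM; reaction started with 10 nM FLuc, luminescence imaged at 5 min, and concentration-response fitted by Hill equation.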

Test [6] has as its system Nanoluciferase (engineered Oplophorus gracilirostris luciferase). Put plainly: Primary Nanoluciferase (NLuc) qHTS assay for identification of artifact compounds. (AID 1845222).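 Also: NLuc secreted into diluted conditioned medium of S16 cells; 0% = DMSO and -100% = no enzyme.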 The method in brief:
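qHTS format, against NLuc in S16 cell-conditioned medium. Nano-Glo substrate 1:100 was added after 15 min at room temperature. Luminescence was taken after a further 5 min.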

Test [7] is described as follows: Primary redox qHTS assay for identification of artifact compounds. (AID 1845223).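 Also: 0% = DMSO and 100% = reference compound.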 The method in brief:
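Amplex Red (25 uM) and HRP (250 mU/mL) in HBSS, with compounds for 15 min, then 250 uM DTT for 30 min, room temperature, dark. Fluorescence 525/598 nm read; normalized to DMSO and 10 uM DA3003; Hill fit.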

For another test, the system named is C33A. The experiment in a line: Primary qHTS to identify gynecologic anti-cancer compounds using libraries of approved drugs and bioactive compounds (AID 1345084). Also: nearly all actives have a fitted effect of over 55% in size. Also: potency is read from the fitted curve at half-maximal effect. The note with it: Gynecologic cancer cell panel viability, ATPlite luminescence, 48 h; series mostly up to 57.5 µM. The method in brief: (§1)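 ATP-based viability (ATPlite), 1,000 cells/well, 16 h pre-incubation, 48 h compound at 37 C, 5% CO2, 15 min RT before read.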

The test system of the next test is CASKI. The description is as above. The note with it: Gynecologic cancer cell panel viability, ATPlite luminescence, 48 h; series mostly up to 57.5 µM. The method in brief: as §1
On the technique in general: In ATP-based viability assays light output follows the ATP content of the culture.

Another test has as its system Es-2. The test is described as above. The note with it: Gynecologic cancer cell panel viability, ATPlite luminescence, 48 h; series mostly up to 57.5 µM. The method, boiled down: as §1
The next test has as its system HeLa. Described as above. As to conditions: Gynecologic cancer cell panel viability, ATPlite luminescence, 48 h; series mostly up to 57.5 µM. The method, boiled down: as §1
The subject of the next test is Hek293T. The description is as above. The note with it: Gynecologic cancer cell panel viability, ATPlite luminescence, 48 h, control line for the selectivity index; series mostly up to 57.5 µM. The method in brief: as §1
The next test deals with JEG-3. Described as above. As to conditions: Gynecologic cancer cell panel viability, ATPlite luminescence, 48 h; series mostly up to 57.5 µM. The method, boiled down: as §1
The test system of another test is OV90. Described as above. As to conditions: Gynecologic cancer cell panel viability, ATPlite luminescence, 48 h; series mostly up to 57.5 µM. The method, boiled down:
as §1

Another test deals with Tov-21-G. Described as above. As to conditions: Gynecologic cancer cell panel viability, ATPlite luminescence, 48 h; series mostly up to 57.5 µM. The method, boiled down: as §1
For the next test, the system named is Tov112D. The description is as above. As to conditions: Gynecologic cancer cell panel viability, ATPlite luminescence, 48 h; series mostly up to 57.5 µM. The method in brief: as §1
Test [8] in a line: Primary qHTS for inhibitors of nuclear receptor binding SET domain protein 2 (NSD2) in an isogenic RCH-ACV NSD2 p.E1099K mutant (9B) (AID 1645876). Also: potency is read from the fitted curve at half-maximal effect; nearly all actives have a fitted effect of over 70% in size.
A short description of test [9]: Primary qHTS for inhibitors of nuclear receptor binding SET domain protein 2 (NSD2) in an RCH-ACV wild type WT cells (2C) (AID 1645877). Also: potency is read from the fitted curve at half-maximal effect; nearly all actives have a fitted effect of over 70% in size.
Another test deals with HaCat. Put plainly: Cytotoxic Profiling of Annotated Libraries Using Quantitative High-Throughput Screening (AID 1296008). Also: % is scaled to controls: 0 for no effect and ±100 for the full control effect; nearly all actives have a fitted effect of over 60% in size. As to conditions: Five cell lines viability, CellTiter-Glo ATP luminescence, 48-72 h; max response: stronger effect = lower value. The method in brief: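 Cells exposed to compounds for 48 or 72 hr at 37 degrees Celsius. Viability read as ATP-coupled luminescence with CellTiter-Glo after 10 min at room temperature.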

Test [10] in a line: qHTS drug screen for cell cycle checkpoint inhibitors in PARPi-resistant BRCA-mutant ovarian cancer cell lines. (AID 1963452; calls by dose curve). As to conditions: PEO1/OlaR viability, CellTiter-Glo luminescence, 96 h, stronger effect = lower value. The method in brief:
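PEO1, PEO4 and PEO1/OlaR ovarian cancer cells, 600 per well, exposed 96 h at 37C to a dilution series. Viability read by CellTiter-Glo luminescence, normalized to DMSO and empty wells; activity summarized as Z-AUC.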

Setting [11] is: measured here: PEO1 parental Z-AUC.

Chain of Glutathione peroxidase 1 (Homo sapiens) (P07203 whole entry, looked up): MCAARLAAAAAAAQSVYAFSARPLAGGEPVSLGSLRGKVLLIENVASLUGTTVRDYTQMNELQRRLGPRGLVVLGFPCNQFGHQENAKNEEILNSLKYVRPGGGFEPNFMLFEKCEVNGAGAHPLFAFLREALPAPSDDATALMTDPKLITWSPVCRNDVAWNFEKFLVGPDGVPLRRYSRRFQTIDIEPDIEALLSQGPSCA
Chain of Phospholipid hydroperoxide glutathione peroxidase GPX4 (Homo sapiens) (P36969 whole entry, looked up): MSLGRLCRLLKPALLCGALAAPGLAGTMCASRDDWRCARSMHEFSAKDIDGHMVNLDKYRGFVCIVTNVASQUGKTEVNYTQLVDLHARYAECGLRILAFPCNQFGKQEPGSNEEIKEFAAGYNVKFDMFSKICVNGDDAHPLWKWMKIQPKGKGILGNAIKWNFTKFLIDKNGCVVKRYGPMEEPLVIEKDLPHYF

Turning to `CC1CCN(c2cc(NC(=O)c3ccccc3)ncn2)CC1`, the Potency result in test [1], in test [3], in test [4], in [5], in [6] and in test [7] was “inactive” each time. Besides, the Potency result in the test on C33A, with CASKI, in the test with Es-2, with HeLa, with Hek293T and in the test with JEG-3 was “inactive” throughout. The Potency result with OV90, in the test with Tov-21-G and with Tov112D was “inactive” throughout. For the same compound, the outcome in test [2] was inactive.
Consider `COc1ccccc1NC(=O)Nc1ccc2ccccc2c1`, for which the Potency result (in test [1]; in test [3]; in test [4]; in test [6]; in test [7]; in the test on C33A) was “inactive” throughout. Besides, the Potency entry in the test with Es-2, in the test on HeLa, with Hek293T, with JEG-3 and in the test with Tov112D was “inactive” throughout. Further, the result in [2] was inactive. For the same compound, the Potency in [8] is 25.8 µM (active); in test [9], 2.9 µM (active); in [5], 8.49 µM (active). Moreover, in the test on HaCat, the max response is -10% (inactive).
For the compound `CS(=O)(=O)c1ccc(-c2cn3ccccc3n2)cc1`, the Potency in the test with C33A is 10 µM (active); in the test on CASKI it was 6.31 µM (active); in the test on HeLa, 12.6 µM (active); in the test with Hek293T it was 17.8 µM (active); in the test with JEG-3, 7.08 µM (active); in the test with OV90 it was 7.94 µM (active). Moreover, the Potency in the test with Tov-21-G is 8.91 µM (active); in the test on Tov112D, 7.94 µM (active).
Take `Cc1nc2ccc(C(=O)N3CCC4(CC3)CC(=O)c3c(cnn3C(C)C)C4)cc2[nH]1`: the result in test [2] was inactive. Besides, the Potency entry in test [3] and in test [4] was “inactive” in each case. Also, the Z-AUC in test [10] was -0.421 (inactive); in test [10] (setting [11]) it was -0.389; in test [10] (measured here: PEO4 Z-AUC), -0.0398. Besides, the max response in the test on HaCat is -28.8% (inactive).
`C=C1C(=O)O[C@@H]2CC(C)=C([C@@H](C)CCCO)[C@@H](OC(=O)C(C)C)[C@H]12`: the Potency result (in test [1]; in [3]; in test [5]; in test [6]; in the test on C33A; in the test on Es-2) was “inactive” in each case. Besides, the Potency result with HeLa, in the test on JEG-3 and in the test with OV90 was “inactive” in each case. The result in [2] was inactive. Also, the Potency in test [8] and in [9] was 14.2 µM (active) each time.
`Oc1ccc(Nc2nc(-c3ccc(Cl)cc3)cs2)cc1`: the Potency entry (in test [1]; in test [3]; in [6]; in [7]; in the test on CASKI; in the test on Es-2) was “inactive” in each case. Moreover, the Potency result in the test on Hek293T, with JEG-3, in the test with OV90 and in the test with Tov-21-G was “inactive” throughout. Further, in test [2], the result was inactive. In addition, the Potency was 6.61 µM (active) in test [8], 6.61 µM (active) in test [9] and 4.78 µM (active) in [5]. Besides, the Z-AUC is -0.146 (inactive) in [10], 0.0588 in [10] (setting [11]) and 0.0633 in test [10] (measured here: PEO4 Z-AUC). For the same compound, the max response in the test on HaCat was -8.45% (inactive).
For `CC1OC2O[C@H]3[C@@H](OCC(O)[C@H]3O)OC(=O)C34CCC(C)(C)CC3C3=CCC5C6(C)CC(O)C(OC7OC(CO)C(O)C(O)C7O[C@@H]7OC[C@H](OC(=O)CC(C)(O)CC(=O)OC1C(OC1OCC(O)C(O)C1O)C2O)[C@@H](O)[C@H]7O)C(C)(CO)C6CCC5(C)C3(C)CC4` (some centres not stated), the Potency result (in test [1]; in test [3]; in test [5]; in test [7]; in the test on CASKI; in the test on HeLa) was “inactive” throughout. Besides, the Potency entry with Hek293T was “inactive”. Also, the outcome in test [2] was inactive. In addition, the Potency is 8.93 µM (active) in test [8] and 4.47 µM (active) in [9].
